Data as given in the supplement of paper PMC12067093, “Discovery and optimisation of a covalent ligand for TRIM25 and its application to targeted protein ubiquitination” (Chemical Science, 2025).
Targets with the largest changes are over-represented here; the source holds about 21,000 in all.

Experiments:
Test in all cases: probe-labelled cysteine peptide fold change vs DMSO (competition) (log2 fold change); higher = less target engagement (more negative = stronger competition)
Conditions in all cases: THP-1, incubation time: 4 h
[1] = target: A6NIZ1_A6NIZ1_118_VKDTDDVPMILVGNKCDLEDERVVGK<|>RAP1B_P61224_118_VKDTDDVPMILVGNKCDLEDERVVGK (UniProt P61224+A6NIZ1)
[2] = target: A6NNZ2_A6NNZ2_303_NMMAACDPR<|>TUBB4A_P04350_303_NMMAACDPR<|>TUBB_P07437_303_NMMAACDPR<|>TUBB4B_P68371_303_NMMAACDPR<|>TUBB3_Q13509_303_NMMAACDPR<|>TUBB2A_Q3ZCM7_303_NMMAACDPR<|>TUBB8_Q9BUF5_303_NMMAACDPR<|>TUBB6_Q9BVA1_303_NMMAACDPR (UniProt Q9BVA1+Q3ZCM7+Q13509+P68371+P07437+P04350+Q9BUF5+A6NNZ2)
[3] = target: ABCC1_P33527_1047_CLHVDLLHSILR (UniProt P33527)
UniProt P33527, sequence (P33527 whole entry, looked up): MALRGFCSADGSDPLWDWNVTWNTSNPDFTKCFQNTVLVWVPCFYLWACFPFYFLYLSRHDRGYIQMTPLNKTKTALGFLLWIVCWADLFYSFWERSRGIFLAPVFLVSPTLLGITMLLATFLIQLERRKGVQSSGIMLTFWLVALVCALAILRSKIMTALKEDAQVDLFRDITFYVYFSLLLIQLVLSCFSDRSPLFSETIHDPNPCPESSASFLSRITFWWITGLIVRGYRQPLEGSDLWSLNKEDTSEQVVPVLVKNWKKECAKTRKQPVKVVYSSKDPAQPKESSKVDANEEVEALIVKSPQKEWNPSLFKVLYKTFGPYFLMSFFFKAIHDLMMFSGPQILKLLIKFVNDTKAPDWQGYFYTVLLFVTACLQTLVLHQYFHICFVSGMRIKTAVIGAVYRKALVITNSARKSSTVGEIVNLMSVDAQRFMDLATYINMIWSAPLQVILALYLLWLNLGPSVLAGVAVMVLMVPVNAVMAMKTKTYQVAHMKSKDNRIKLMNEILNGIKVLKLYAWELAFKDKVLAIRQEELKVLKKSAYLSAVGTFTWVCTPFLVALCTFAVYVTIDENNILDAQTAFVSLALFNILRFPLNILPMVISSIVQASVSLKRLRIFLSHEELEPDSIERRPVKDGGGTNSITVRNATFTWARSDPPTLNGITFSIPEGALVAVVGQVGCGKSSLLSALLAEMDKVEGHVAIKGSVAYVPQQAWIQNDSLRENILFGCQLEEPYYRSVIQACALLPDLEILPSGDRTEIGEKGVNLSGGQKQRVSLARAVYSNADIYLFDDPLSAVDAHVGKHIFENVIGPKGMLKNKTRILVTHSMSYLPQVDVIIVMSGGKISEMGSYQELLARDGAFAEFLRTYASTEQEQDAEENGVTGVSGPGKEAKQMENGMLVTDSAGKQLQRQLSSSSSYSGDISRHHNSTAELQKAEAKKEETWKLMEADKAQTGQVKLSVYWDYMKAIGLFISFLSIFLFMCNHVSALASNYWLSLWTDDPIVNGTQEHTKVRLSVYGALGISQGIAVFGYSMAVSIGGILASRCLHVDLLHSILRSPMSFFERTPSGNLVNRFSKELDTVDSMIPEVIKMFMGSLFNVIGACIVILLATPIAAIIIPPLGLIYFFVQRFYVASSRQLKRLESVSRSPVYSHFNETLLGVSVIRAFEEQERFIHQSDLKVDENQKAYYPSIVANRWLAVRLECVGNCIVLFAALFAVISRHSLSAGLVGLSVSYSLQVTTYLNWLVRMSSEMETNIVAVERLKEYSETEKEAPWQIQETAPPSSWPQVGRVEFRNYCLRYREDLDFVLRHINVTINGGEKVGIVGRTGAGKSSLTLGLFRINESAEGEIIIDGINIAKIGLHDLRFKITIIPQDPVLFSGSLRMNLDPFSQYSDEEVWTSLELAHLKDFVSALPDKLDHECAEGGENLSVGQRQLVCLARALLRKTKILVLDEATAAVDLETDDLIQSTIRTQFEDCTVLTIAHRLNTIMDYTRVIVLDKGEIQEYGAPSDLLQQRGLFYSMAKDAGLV

[4] = target: ABCF2_Q9UG63_586_LIQQVAQEIWVCEK (UniProt Q9UG63)
UniProt Q9UG63, sequence (Q9UG63 whole entry, looked up): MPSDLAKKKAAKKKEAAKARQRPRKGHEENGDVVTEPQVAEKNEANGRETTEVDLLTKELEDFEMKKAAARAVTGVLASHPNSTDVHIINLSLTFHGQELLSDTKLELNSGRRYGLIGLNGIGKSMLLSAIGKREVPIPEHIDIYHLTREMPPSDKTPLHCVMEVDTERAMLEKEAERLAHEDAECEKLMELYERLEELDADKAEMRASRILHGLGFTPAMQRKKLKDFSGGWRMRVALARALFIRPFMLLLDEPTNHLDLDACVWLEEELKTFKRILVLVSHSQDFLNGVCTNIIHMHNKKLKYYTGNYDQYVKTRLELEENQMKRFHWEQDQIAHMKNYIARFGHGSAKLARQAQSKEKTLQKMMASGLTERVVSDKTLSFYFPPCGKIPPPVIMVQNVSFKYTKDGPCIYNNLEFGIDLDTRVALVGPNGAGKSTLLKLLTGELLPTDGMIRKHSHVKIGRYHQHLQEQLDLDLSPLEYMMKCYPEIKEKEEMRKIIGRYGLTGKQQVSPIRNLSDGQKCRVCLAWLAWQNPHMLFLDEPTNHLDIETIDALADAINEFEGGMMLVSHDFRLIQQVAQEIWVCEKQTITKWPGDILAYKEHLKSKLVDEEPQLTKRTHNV

[5] = target: ABHD10_Q9NUJ1_229_EAEHHCLLHSPIPVNCPIR (UniProt Q9NUJ1)
[6] = target: ABHD15_Q6UXT9_323_EFEEALFCHTK (UniProt Q6UXT9)
[7] = target: ABHD16A_O95870_544_HLHNFEATHCTPLPAQNFQMPWHL (UniProt O95870)
UniProt O95870, sequence (O95870 whole entry, looked up): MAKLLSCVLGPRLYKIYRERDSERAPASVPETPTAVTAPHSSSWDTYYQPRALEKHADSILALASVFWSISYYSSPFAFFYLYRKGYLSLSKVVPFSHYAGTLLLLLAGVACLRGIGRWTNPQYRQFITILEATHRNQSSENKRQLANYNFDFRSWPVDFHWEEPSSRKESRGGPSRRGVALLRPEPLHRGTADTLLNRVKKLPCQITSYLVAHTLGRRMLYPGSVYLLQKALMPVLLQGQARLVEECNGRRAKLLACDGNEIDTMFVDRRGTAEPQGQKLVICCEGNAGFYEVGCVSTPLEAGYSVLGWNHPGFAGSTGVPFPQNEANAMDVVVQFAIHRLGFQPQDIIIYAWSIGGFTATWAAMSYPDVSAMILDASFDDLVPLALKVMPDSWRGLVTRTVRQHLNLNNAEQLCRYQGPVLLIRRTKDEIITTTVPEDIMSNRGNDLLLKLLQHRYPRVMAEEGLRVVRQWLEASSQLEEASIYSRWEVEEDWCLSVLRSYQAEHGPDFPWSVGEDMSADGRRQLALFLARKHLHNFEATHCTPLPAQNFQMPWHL

[8] = target: ABHD17B_Q5VST6_250_CQRPVEPLWVEGAGHNDVELYGQYLER (UniProt Q5VST6)
[9] = target: ACAA1_P09110_123_QCSSGLQAVASIAGGIR (UniProt P09110)
UniProt P09110, sequence (P09110 whole entry, looked up): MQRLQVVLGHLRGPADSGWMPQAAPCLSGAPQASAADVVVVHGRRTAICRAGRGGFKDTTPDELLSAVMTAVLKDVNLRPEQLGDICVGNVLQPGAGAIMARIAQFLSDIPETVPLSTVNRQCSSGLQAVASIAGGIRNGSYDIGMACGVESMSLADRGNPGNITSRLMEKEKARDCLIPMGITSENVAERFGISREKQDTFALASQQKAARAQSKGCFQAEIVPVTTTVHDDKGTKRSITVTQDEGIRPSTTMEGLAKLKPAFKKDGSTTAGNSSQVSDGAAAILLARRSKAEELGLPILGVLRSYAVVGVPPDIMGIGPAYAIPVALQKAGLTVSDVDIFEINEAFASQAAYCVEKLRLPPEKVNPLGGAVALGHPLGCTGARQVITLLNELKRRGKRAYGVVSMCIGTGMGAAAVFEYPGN

[10] = target: ACAA1_P09110_177_ARDCLIPMGITSENVAER (UniProt P09110)
UniProt P09110, sequence (P09110 whole entry, looked up): as above

[11] = target: ACAA2_P42765_116_EAEVVLCGGTESMSQAPYCVR (UniProt P42765)
[12] = target: ACAD9_Q9H845_271_GSNTCEVHFENTK (UniProt Q9H845)
UniProt Q9H845, sequence (Q9H845 whole entry, looked up): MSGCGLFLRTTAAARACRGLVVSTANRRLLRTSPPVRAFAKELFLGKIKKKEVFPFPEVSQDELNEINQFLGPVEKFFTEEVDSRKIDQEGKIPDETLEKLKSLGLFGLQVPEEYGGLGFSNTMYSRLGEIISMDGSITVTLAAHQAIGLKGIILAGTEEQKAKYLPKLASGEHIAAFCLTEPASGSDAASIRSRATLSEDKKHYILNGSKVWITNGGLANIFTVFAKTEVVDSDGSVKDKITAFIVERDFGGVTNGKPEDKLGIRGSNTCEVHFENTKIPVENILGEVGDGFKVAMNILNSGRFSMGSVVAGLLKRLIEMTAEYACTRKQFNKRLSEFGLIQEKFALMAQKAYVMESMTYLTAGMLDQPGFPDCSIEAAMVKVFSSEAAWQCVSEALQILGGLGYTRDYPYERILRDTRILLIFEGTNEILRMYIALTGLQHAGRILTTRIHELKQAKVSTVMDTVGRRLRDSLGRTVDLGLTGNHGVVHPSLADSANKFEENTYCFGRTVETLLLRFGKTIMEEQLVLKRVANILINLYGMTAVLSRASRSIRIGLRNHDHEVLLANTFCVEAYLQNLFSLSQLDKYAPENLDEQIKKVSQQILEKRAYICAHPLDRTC

[13] = target: ACADS_P16219_109_GCASTGVIMSVNNSLYLGPILK (UniProt P16219)
UniProt P16219, sequence (P16219 whole entry, looked up): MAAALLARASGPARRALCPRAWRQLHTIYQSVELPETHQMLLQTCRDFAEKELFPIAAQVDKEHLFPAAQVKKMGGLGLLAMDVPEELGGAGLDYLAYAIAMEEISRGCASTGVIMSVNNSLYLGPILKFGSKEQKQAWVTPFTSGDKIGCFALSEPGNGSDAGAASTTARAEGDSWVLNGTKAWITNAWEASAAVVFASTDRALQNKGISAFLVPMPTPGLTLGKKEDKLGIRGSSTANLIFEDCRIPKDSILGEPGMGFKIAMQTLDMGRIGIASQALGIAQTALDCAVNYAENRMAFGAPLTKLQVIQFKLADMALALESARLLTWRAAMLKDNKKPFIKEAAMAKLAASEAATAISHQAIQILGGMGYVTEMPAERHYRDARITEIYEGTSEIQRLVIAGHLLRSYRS

[14] = target: ACADVL_P49748_237_TSAVPSPCGK (UniProt P49748)
[15] = target: ACADVL_P49748_477_LFVALQGCMDK (UniProt P49748)
[16] = target: ACADVL_P49748_603_MLCDTWCIEAAAR (UniProt P49748)
[17] = target: ACAP2_Q15057_329_FCFEVVSPTK (UniProt Q15057)
ACAP2_Q15057_329_FCFEVVSPTK, sequence (Q15057 whole entry, looked up): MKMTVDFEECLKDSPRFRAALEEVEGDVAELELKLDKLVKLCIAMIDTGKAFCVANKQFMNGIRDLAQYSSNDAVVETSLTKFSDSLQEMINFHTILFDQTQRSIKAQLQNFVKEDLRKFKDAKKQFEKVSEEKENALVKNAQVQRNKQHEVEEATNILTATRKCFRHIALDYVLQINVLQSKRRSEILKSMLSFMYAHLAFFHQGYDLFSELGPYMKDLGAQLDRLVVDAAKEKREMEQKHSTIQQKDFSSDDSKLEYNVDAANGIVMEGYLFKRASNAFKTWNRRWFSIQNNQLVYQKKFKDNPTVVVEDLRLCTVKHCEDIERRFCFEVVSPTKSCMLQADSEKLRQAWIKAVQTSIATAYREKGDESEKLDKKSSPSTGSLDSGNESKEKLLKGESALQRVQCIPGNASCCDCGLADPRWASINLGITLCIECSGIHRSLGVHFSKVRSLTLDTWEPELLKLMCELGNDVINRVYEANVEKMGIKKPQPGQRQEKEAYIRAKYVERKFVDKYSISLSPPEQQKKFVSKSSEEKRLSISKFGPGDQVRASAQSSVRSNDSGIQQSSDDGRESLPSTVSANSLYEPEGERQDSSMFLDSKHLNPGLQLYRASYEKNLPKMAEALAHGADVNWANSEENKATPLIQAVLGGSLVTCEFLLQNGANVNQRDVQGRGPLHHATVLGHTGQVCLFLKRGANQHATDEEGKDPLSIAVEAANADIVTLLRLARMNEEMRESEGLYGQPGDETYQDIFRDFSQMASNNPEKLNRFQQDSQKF

[18] = target: ACAP2_Q15057_691_GPLHHATVLGHTGQVCLFLK (UniProt Q15057)
UniProt Q15057, sequence (Q15057 whole entry, looked up): as the sequence (Q15057 whole entry, looked up) above

[19] = target: ACAT1_P24752_196_IHMGSCAENTAK (UniProt P24752)
[20] = target: ACAT1_P24752_413_QGEYGLASICNGGGGASAMLIQK (UniProt P24752)
[21] = target: ACAT2_Q9BWD1_360_VNIEGGAIALGHPLGASGCR (UniProt Q9BWD1)
[22] = target: ACLY_P53396_633_GVTIIGPATVGGIKPGCFK (UniProt P53396)
[23] = target: ACO2_Q99798_451_DLGGIVLANACGPCIGQWDRK (UniProt Q99798)
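Also: competitive profiling in live THP-1 cells: cysteine peptides tagged with an iodoacetamide desthiobiotin (IA-DTB) probe, intensity after compound treatment relative to DMSO-treated cells.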

## Cc1cc(C(=O)N2CCCN(C(=O)CCl)CC2)ccc1-c1ccccc1 [compound 10]
[1]; 10 µM
  probe-labelled cysteine peptide fold change: -0.667
[1]; 50 µM
  probe-labelled cysteine peptide fold change: -1.16
[2]; 10 µM
  probe-labelled cysteine peptide fold change: -0.0352
[2]; 50 µM
  probe-labelled cysteine peptide fold change: -0.104
[3]; 10 µM
  probe-labelled cysteine peptide fold change: -0.245
[3]; 50 µM
  probe-labelled cysteine peptide fold change: -0.823
[4]; 10 µM
  probe-labelled cysteine peptide fold change: 0.35
[4]; 50 µM
  probe-labelled cysteine peptide fold change: 0.325
[5]; 10 µM
  probe-labelled cysteine peptide fold change: 0.0491
[5]; 50 µM
  probe-labelled cysteine peptide fold change: 0.0493
[6]; 10 µM
  probe-labelled cysteine peptide fold change: 0.0269
[6]; 50 µM
  probe-labelled cysteine peptide fold change: -0.0455
[7]; 10 µM
  probe-labelled cysteine peptide fold change: -0.497
[7]; 50 µM
  probe-labelled cysteine peptide fold change: -1.15
[8]; 10 µM
  probe-labelled cysteine peptide fold change: 0.198
[8]; 50 µM
  probe-labelled cysteine peptide fold change: 0.147
[9]; 10 µM
  probe-labelled cysteine peptide fold change: -0.136
[9]; 50 µM
  probe-labelled cysteine peptide fold change: -0.197
[10]; 10 µM
  probe-labelled cysteine peptide fold change: -0.114
[10]; 50 µM
  probe-labelled cysteine peptide fold change: 0.0101
[11]; 10 µM
  probe-labelled cysteine peptide fold change: -0.0523
[11]; 50 µM
  probe-labelled cysteine peptide fold change: 0.00696
[12]; 10 µM
  probe-labelled cysteine peptide fold change: 0.0883
[12]; 50 µM
  probe-labelled cysteine peptide fold change: 0.106
[13]; 10 µM
  probe-labelled cysteine peptide fold change: 0.363
[13]; 50 µM
  probe-labelled cysteine peptide fold change: 0.27
[14]; 10 µM
  probe-labelled cysteine peptide fold change: -0.143
[14]; 50 µM
  probe-labelled cysteine peptide fold change: -0.259
[15]; 10 µM
  probe-labelled cysteine peptide fold change: -0.223
[15]; 50 µM
  probe-labelled cysteine peptide fold change: 0.311
[16]; 10 µM
  probe-labelled cysteine peptide fold change: -0.105
[16]; 50 µM
  probe-labelled cysteine peptide fold change: -0.188
[17]; 10 µM
  probe-labelled cysteine peptide fold change: 0.23
[17]; 50 µM
  probe-labelled cysteine peptide fold change: 0.177
[18]; 10 µM
  probe-labelled cysteine peptide fold change: -0.107
[18]; 50 µM
  probe-labelled cysteine peptide fold change: -1.08
[19]; 10 µM
  probe-labelled cysteine peptide fold change: -0.282
[19]; 50 µM
  probe-labelled cysteine peptide fold change: -1.22
[20]; 10 µM
  probe-labelled cysteine peptide fold change: -0.164
[20]; 50 µM
  probe-labelled cysteine peptide fold change: -1.09
[21]; 10 µM
  probe-labelled cysteine peptide fold change: 0.232
[21]; 50 µM
  probe-labelled cysteine peptide fold change: 0.226
[22]; 10 µM
  probe-labelled cysteine peptide fold change: -0.00834
[22]; 50 µM
  probe-labelled cysteine peptide fold change: 0.0362
[23]; 10 µM
  probe-labelled cysteine peptide fold change: -0.125
[23]; 50 µM
  probe-labelled cysteine peptide fold change: -0.398
